From PubChem BioAssay (NCI)
Compounds without any hit were thinned out: in the full panel of roughly 83,000, 20% have a hit.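 In brief: 96-well plates, 48 h treatment, single concentration, percent growth endpoint.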 Values without a mark were called inactive. Active and inactive are the calls of the source. The calls were made as follows: active = growth percent below 10; inactive = the rest.

What was measured:
Assay in all cases: NCI-60 one-dose screen, 48 h (100 = growth as untreated, 0 = no growth, -100 = all killed)
Settings in all cases: 10 µM unless noted
DU-145 prostate = tested on: DU-145 prostate
K-562 leukemia = tested on: K-562 leukemia
MALME-3M melanoma = tested on: MALME-3M melanoma
MDA-MB-231 breast = tested on: MDA-MB-231 breast
RXF 393 renal = tested on: RXF 393 renal
SF-268 CNS = tested on: SF-268 CNS
SF-295 CNS = tested on: SF-295 CNS
SF-539 CNS = tested on: SF-539 CNS
UACC-257 melanoma = tested on: UACC-257 melanoma
M14 melanoma = tested on: M14 melanoma
HCT-15 colon = tested on: HCT-15 colon
HT29 colon = tested on: HT29 colon
SNB-75 CNS = tested on: SNB-75 CNS
SNB-19 CNS = tested on: SNB-19 CNS
U251 CNS = tested on: U251 CNS
PC-3 prostate = tested on: PC-3 prostate
SK-MEL-5 melanoma = tested on: SK-MEL-5 melanoma
LOX IMVI melanoma = tested on: LOX IMVI melanoma
SK-MEL-28 melanoma = tested on: SK-MEL-28 melanoma

SMILES | growth (DU-145 prostate) | growth (K-562 leukemia) | growth (MALME-3M melanoma) | growth (MDA-MB-231 breast) | growth (RXF 393 renal) | growth (SF-268 CNS) | growth (SF-295 CNS) | growth (SF-539 CNS) | growth (UACC-257 melanoma) | growth (M14 melanoma) | growth (HCT-15 colon) | growth (HT29 colon) | growth (SNB-75 CNS) | growth (SNB-19 CNS) | growth (U251 CNS) | growth (PC-3 prostate) | growth (SK-MEL-5 melanoma) | growth (LOX IMVI melanoma) | growth (SK-MEL-28 melanoma)
CN(C)CCCCC(C(=O)CBr)(c1ccccc1)c1ccccc1 | 31% | -7.09% (active) | -55.9% (active) | 38.1% | -51.5% (active) | 48.7% | 43.7% | 20.2% | 6.07% (active) | 18.8% | -33.9% (active) | 8.94% (active) | 46% | 82.6% | 41.5% | 51.6% | 35% | -39% (active) | 23.6%
Cn1cc(-c2csc(-c3cn(CCN)c4ccc(F)cc34)n2)c2cccnc21 | 68.5% | 11.4% | 87.4% | 59.9% | 82.6% | 85.9% | 92.4% | 80.1% | 100% | 81.4% | 55.9% | 74.7% | 75.7% | 77.7% | 81.4% | 61.3% | 57% | 60.4% | 98.2%
COc1cc(-c2cc3ncccc3c3nc(OCCN(C)C)c4cccnc4c23)cc(OC)c1OC | 1.52% (active) | 7.73% (active) | 8.86% (active) | 20.2% | -72.1% (active) | 23.1% | 9.6% (active) | 17.9% | 15.1% | 23% | 23.1% | 9.99% (active) | -36.8% (active) | 15% | 11.8% | 16.2% | -7.91% (active) | -43.5% (active) | 31.6%
COc1cnc2c(c1)C(=O)c1c-2n(CCCNC2=NCCS2)c(=O)c2cc([N+](=O)[O-])ccc12 | -74.7% (active) | -14.9% (active) | -60.6% (active) | -58.4% (active) | -2.16% (active) | -39.4% (active) | 11.7% | -66.5% (active) | 35.4% | -73.5% (active) | -60.8% (active) | -42.4% (active) | 23.7% | 27.2% | -83.9% (active) | -48.1% (active) | -41% (active) | -91.3% (active) | -35.9% (active)
